Assay outcomes from PubChem.
MmCpn inh = M. maripaludis TRiC chaperonin inhibition | purified Mm-Cpn ATPase, ADP Transcreener TR-FRET | 330,000 tested, 0.031% active | Potency, µM (top dose mostly 76.9 µM), inactives show top-dose activity, negative = inhibition, actives largely listed as inhibitors | AID 504842; note: % is set by controls: 0 for no effect and ±100 for the full control effect; nearly all actives have a fitted effect of over 80% in size
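ATP (10 uM final) was added to archaeal chaperonin (25 nM final) after 10 min exposure to test compound at 37°C; after 30 min further incubation, ADP was detected by competitive TR-FRET.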
Integrin act MD = activates integrin-mediated alleviation for muscular dystrophy | alpha7betagal myoblasts, beta-gal FDG fluorescence, 48 h | 350,000 tested, 0.064% active | Potency, µM (highest dose often 38.3 µM), inactives show at the top dose activation, usual class: activators | AID 624291;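 note: 100% = response of the positive control SU9516; nearly all actives have a fitted effect of over 60% in size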
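alpha7betagal+/- myoblasts (passage 13, 250/well) treated 48 h at 37C with compounds at 1:260 dilution of DMSO stock. Lysed, then beta-galactosidase activity read as FDG fluorescence (ex 480/em 540) after 30 min, with pre-read for autofluorescence.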
USP2a block = blocks human ubiquitin-specific protease USP2a. O75604. USP2 core, Ub-CHOP2 coupled fluorogenic reporter, 485/531. Potency, µM (highest dose often 38.3 µM), for inactives: at the top dose activity change, negative = inhibition, hits mostly inhibitors. 330,000 tested, 0.01% active. AID 463254;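 note: plate controls were DMSO wells for no effect and full inhibition by NEM control for full effect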
Target sequence (O75604 whole entry, looked up): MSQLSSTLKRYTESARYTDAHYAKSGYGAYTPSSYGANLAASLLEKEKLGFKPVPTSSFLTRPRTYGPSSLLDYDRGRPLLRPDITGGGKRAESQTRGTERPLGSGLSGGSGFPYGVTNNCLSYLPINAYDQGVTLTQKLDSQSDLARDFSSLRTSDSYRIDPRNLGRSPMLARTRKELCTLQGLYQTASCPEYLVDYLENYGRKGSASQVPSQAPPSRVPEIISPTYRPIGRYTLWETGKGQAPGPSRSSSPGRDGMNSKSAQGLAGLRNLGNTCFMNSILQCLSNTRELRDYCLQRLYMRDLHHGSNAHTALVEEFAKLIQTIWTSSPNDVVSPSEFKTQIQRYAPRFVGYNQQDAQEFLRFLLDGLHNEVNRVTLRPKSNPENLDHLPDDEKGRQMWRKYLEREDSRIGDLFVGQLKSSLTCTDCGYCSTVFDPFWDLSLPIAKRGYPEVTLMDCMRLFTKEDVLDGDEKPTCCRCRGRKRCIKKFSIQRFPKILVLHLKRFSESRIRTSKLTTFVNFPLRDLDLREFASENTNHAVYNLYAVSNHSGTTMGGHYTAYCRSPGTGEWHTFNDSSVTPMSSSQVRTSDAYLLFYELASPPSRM
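Cell-free coupled assay: 10nM USP2 core preincubated 30min RT with compound in Tris-HCl pH 8.0/CaCl2/CHAPS buffer, then 25nM Ub-CHOP2 and 25nM reporter substrate; fluorescence (Ex 485/Em 531) read after 60min RT, normalized to NEM inhibition, concentration-response curves fitted.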
ClpP mod = qHTS Assay for Activators of ClpP | 340,000 tested, 1.9% active | AID 651965, 2013 | purified B. subtilis ClpP, FRET peptide cleavage, 20 min | ATP-dependent Clp protease proteolytic subunit (Bacillus subtilis (strain 168)), P80244 | Potency, µM (titrated, usually from 57.5 µM), without a hit: at the highest dose activity change, negative = active; active = well fitted falling curve with a large enough effect; inconclusive = small, poorly fitted or top-dose-only effect; inactive = no such curve, though single readings can be large or run the other way; note: the source files actives as falling curves though it sought activators and does not explain the sign; nearly all actives have a fitted effect of over 65% in size
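Purified B. subtilis ClpP, 10 microg/mL final in Tris/HCl pH8 with KCl, BSA, glycerol and Tween-20, cleaved an Abz/nitrotyrosine-quenched decapeptide. Fluorescence (ex 320, em 430) was read at 0 and 20 min at room temperature. Delta was normalized to 5.8 microM ADEP and DMSO/no-enzyme controls.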
Eya2 inh = blocks the phosphatase activity of human Eya2; recombinant Eya2, OMFP fluorescence dephosphorylation (OMFP is methylfluorescein phosphate); O00167; Potency, µM (doses to about 76.9 µM), for the others: at the top dose activity, negative = inhibition, usual class: inhibitors; 330,000 tested, 0.006% active; note: % is set by controls: 0 for no effect and ±100 for the full control effect
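Eya2 (0.2 uM) preincubated 10 min at ambient with compound, then OMFP substrate added at 50 uM; 10 min reaction in 50 mM HEPES pH 7.5, 50 mM NaCl, 5 uM MgCl2, 0.05% BSA, 1 mM DTT. Fluorescence read at Ex 485/Em 525 nm.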
p53 reactivation = re-activators of mutant p53. 320,000 tested, 0.063% active. H1299 p53-A138V BP100-luciferase reporter, luminescence, 24 h. Potency, µM (titrated, usually from 92.2 µM), for the others: at the top dose activity change, positive = activation, hits mostly activators; note: % of control where 0% means no effect; nearly all actives have a fitted effect of over 45% in size
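H1299 (p53-null), stable ts p53-A138V + BP100-Luc; 1000 cells/well, Opti-MEM/10% FBS; cpd 4 pt, 1:5; 24 h, 37 deg C, 5% CO2; detection reagent 10 min RT; luminescence.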
The depositor's hits bear a star; ? = inconclusive; / = no result given; [ ] = dose if it differs, or a comment. This is one part of a sample in which hits are shown more often than they occur. Unless noted, calls come from the whole dose curve; as a rule, active = well fitted curve in the direction sought with a large enough effect; inconclusive = small, poorly fitted or top-dose-only effect, or another doubt; inactive = no such curve, though single readings can be large; an effect the other way counts as inactive or inconclusive. Potency is the fitted concentration of half-maximal effect.

SMILES	MmCpn inh	Integrin act MD	USP2a block	ClpP mod	Eya2 inh	p53 reactivation
COc1ccc2oc(=O)c(C(=O)NCc3ccc(F)cc3)cc2c1	-2%	14%	1%	1%	7%	2%
Cc1ccc(C(=O)NCC(=O)OCC(=O)c2cccc3ccccc23)cc1	/	/	/	2%	/	/
Cc1cc(F)ccc1NC(=O)CCS(=O)(=O)c1cc2c(cc1C)NC(=O)CO2	/	/	/	-2%	/	/
Cc1ccccc1NC(=O)c1ccc(NC(=O)C2CCCO2)cc1 (centres undefined)	-6%	21%	1%	16µM*	5%	?
COc1ccc2[nH]c(=O)c(-c3noc(-c4ccccc4)n3)cc2c1	-2%	?	0%	-12%	16%	?
Cc1sc(-c2cc3ccccc3oc2=O)nc1-c1ccc(Cl)c(Cl)c1	/	/	/	-11%	/	/
COc1ccc(O)c(/C=N/Nc2nc3ccccc3[nH]2)c1	-1%	0%	12%	/	4%	-4%
CCOc1ccccc1NC(=O)N(C)CCc1c(C)nn(CC)c1C	/	/	/	-3%	/	/
C/C(=N\NC(=O)c1csc(C)c1C)c1ccco1	3%	14%	3%	-1%	-4%	7.9µM*
COc1cccc(NC(=O)CN(C)C(=O)C(Sc2ccccc2)c2ccccc2)c1 (centres undefined)	-3%	-5%	-6%	28µM*	-9%	0%
COCc1c(C(=O)OCc2nc3ccsc3c(=O)[nH]2)oc2ccccc12	1%	1.1µM*	2%	-7%	1%	-2%
O=C(CN1C(=O)COc2ccc(S(=O)(=O)NC3CCCC3)cc21)Nc1ccc(Cl)cc1	/	/	/	0%	/	/
CCOc1ccc(NC(=O)c2nc(S(=O)(=O)Cc3ccc(F)cc3)ncc2Cl)cc1	/	/	/	1%	/	/
O=C(Nc1nccs1)[C@@H]1CC=C[C@@H]2CCN(C3CCCCC3)C(=O)[C@@H]21	/	/	/	-2%	/	/
Cc1cccc(NC(=O)c2cc(NC(=O)c3ccco3)ccc2N2CCCCC2)c1	2%	-3%	1%	18µM*	0%	6%
O=C1CC(c2cc3c(cc2Br)OCO3)C2=C(CCCC2=O)N1 (centres undefined)	1%	23%	1%	25µM*	11%	-1%
CCCN1C(=O)c2ccccc2CC1(C)C(=O)NC1CCCCC1 (centres undefined)	/	/	/	1%	/	/
Cc1ccc(O)c(NC(=O)c2ccccc2-c2ccccc2C(=O)O)c1	2%	8%	0%	25µM*	-7%	1%
CC(C)(C)c1nn2cnnc2n(/N=C/c2ccc(O)cc2)c1=O	2%	1%	7%	7.1µM*	-2%	-1%
Nc1n[nH]c2c1C1(CCCCC1)Cc1ccccc1-2	2%	12%	-12%	-8%	-4%	-7%
CCc1cc2c(=O)c(-c3cnn(-c4ccccc4)c3)c(C)oc2c(CN2CCCCC2)c1O	1%	-28%	5%	28µM*	?	4%
COc1cc(NC(=O)C2C3C=CC(C3)C2C(=O)O)ccc1NC(=O)c1ccccc1 (centres undefined)	2%	8.9µM*	-1%	-1%	7%	14%
CC(C)CN(CC(C)C)c1ccc(/C=C/c2nc3ccccc3s2)cc1	/	/	/	-3%	/	/
CCOc1ccccc1-n1nnnc1SCC(=O)NC(=O)Cc1ccccc1	2%	8%	1%	25µM*	-8%	2%
CSc1nc2n(n1)C(c1ccccn1)C1=C(CC(C)(C)CC1=O)N2 (centres undefined)	1%	22%	0%	25µM*	-6%	12%
SMILES	MmCpn inh	Integrin act MD	USP2a block	ClpP mod	Eya2 inh	p53 reactivation
COc1ccc(C2Nc3ccccc3C(=O)N2c2ccccc2F)cc1COc1ccc(NC(C)=O)cc1 (centres undefined)	/	/	/	4%	/	/
COCC(=O)NNC(=O)c1ccccc1OC	0%	9%	8%	/	-1%	8%
CCS(=O)(=O)Nc1ccc(-c2cc(-c3ccccc3)c3cc(C)ccc3n2)cc1	-1%	21%	-16%	18µM*	-3%	-13%
COc1cc2c(cc1OC)n(CC(=O)c1cc(C)ccc1C)c(=O)n1nc(CCn3nc(C)cc3C)nc21	/	/	/	0%	/	/
COc1ccc(NC(C)=O)cc1CP(=O)(c1ccccc1)c1ccccc1	-2%	1%	5%	-1%	-3%	-2%
O=C(COC(=O)CCCN1C(=O)c2cccc3cccc(c23)C1=O)Nc1cccc(Br)c1	-1%	24%	-1%	?	-10%	-2%
CCc1ccc2nc(NC(=O)CCCc3cccs3)sc2c1	0%	-8%	2%	13µM*	15%	18%
CN(C(=O)COC(=O)CCCN1C(=O)c2cccc3cccc(c23)C1=O)C1CCS(=O)(=O)C1 (centres undefined)	1%	23%	4%	/	-13%	-4%
Cc1sc(N)c(C#N)c1C	-1%	10%	5%	14µM*	1%	5%
Cc1cc(NC(=O)c2cc(-c3ccc(C)c(C)c3)nc3ccccc23)no1	-18%	-15%	-2%	13µM*	0%	13%
COC(=O)c1ccccc1NC(=O)c1cc[n+](C)cc1	/	5%	/	/	/	/
COc1cc(/C=C2\C=Cc3ccccc32)ccc1N(C)C	/	/	/	2%	/	/
CCOC(=O)C1CCN(C(=O)Nc2ccc3nc(C)c(C)nc3c2)CC1	-2%	-11%	0%	13µM*	8%	-11%
Cc1ccnc2ccc(Br)cc12	/	/	/	1%	/	/
COc1ccc(OCc2ccc(-c3nc(C#N)c(N4CCC(C(N)=O)CC4)o3)o2)cc1	/	/	/	35µM*	/	/
CN(C(=O)COC(=O)C1CSC2(C)CCC(=O)N12)c1ccccc1 (centres undefined)	0%	31%	0%	28µM*	-7%	1%
COc1ccc(-c2csc3ncnc(Nc4ccc(OC)c(OC)c4)c23)cc1	/	/	/	5%	/	/
O=C(NCCN1CCN(Cc2ccc([N+](=O)[O-])cc2)CC1)C(=O)Nc1ccccc1	1%	12%	1%	0%	-26%	4%
Cc1cc2ccccc2n1CCNC(=O)c1cccs1	28µM*	-22%	-1%	0%	7%	3%
CN(c1ccccc1)S(=O)(=O)c1cccc(NC(=O)c2ccc(=O)[nH]n2)c1	0%	-8%	1%	25µM*	4%	2%
c1ccc(CN2CCCC3(CCCN(Cc4nc(COc5ccccc5)no4)C3)C2)cc1 (centres undefined)	1%	-13%	1%	0%	14%	3%
Nc1c(C(=O)NCC2CCCO2)c2nc3ccccc3nc2n1/N=C/c1ccncc1 (centres undefined)	/	?	/	-3%	/	/
Ic1ccc(/C=C2\C=Cc3ccccc32)cc1	/	/	/	0%	/	/
CCC(=O)Nc1cccc(-c2cn3ccccc3n2)c1	-1%	-9%	0%	10µM*	-1%	?
CCOCCCNC(=O)C1CCN(c2nc3ccc(C)cc3[nH]2)CC1	/	/	/	-1%	/	/
CCN1N=C(c2ccccc2)Cn2c1nc1ccccc12	-4%	-41%	-4%	14µM*	-6%	3%
